Growth data for 13 compounds are collected here from PubChem BioAssay (NCI).

The panel holds about 83,000 compounds, 20% with a hit somewhere; the sample as a whole holds those more often.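 Testing used 96-well plates and a 48-hour single-concentration exposure. Example: -40 means 40% of the starting cells died.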 A number with no mark means an inactive call. Activity calls are given as the source filed them. The calls were made as follows: active = growth percent below 10; inactive = the rest.

Test systems include HCT-15 colon; HT29 colon; SNB-75 CNS; SNB-19 CNS; U251 CNS; PC-3 prostate; SK-MEL-5 melanoma; UACC-62 melanoma; LOX IMVI melanoma; SK-MEL-28 melanoma.
What all share (assay): NCI-60 one-dose screen, 48 h (100 = growth as untreated, 0 = no growth, -100 = all killed)
Common to all, as to settings: 10 µM unless noted

For the compound `CCCCCc1c(C)[nH]c(/C=c2\[nH]/c(=C3/C=c4ccccc4=N3)cc2OC)c1C`, the growth in the experiment with HCT-15 colon is -29.8% (active); in the experiment with HT29 colon, -13.4% (active); in the experiment with SNB-75 CNS, -22.6% (active); in the experiment on SNB-19 CNS it was 10.5%; with U251 CNS, -95.1% (active); in the experiment with PC-3 prostate, -6.91% (active). Besides, the growth in the experiment with SK-MEL-5 melanoma was -98.7% (active); in the experiment with UACC-62 melanoma, -78.9% (active); in the experiment on LOX IMVI melanoma, -85.2% (active); in the experiment with SK-MEL-28 melanoma, -60.2% (active).
In the case of `CC(C)CCC[C@@H](C)[C@H]1CC[C@H]2[C@@H]3CC[C@H]4C/C(=N/O)CC[C@]4(C)[C@H]3CC[C@]12C`, the growth with HCT-15 colon was 111%; in the experiment on HT29 colon, 105%; in the experiment on SNB-75 CNS, 96.9%; with SNB-19 CNS, 104%; in the experiment with U251 CNS, 96.6%; in the experiment on PC-3 prostate it was 83.4%. Moreover, the growth was 98.3% with SK-MEL-5 melanoma, 98.6% with UACC-62 melanoma, 96.6% in the experiment on LOX IMVI melanoma and 116% in the experiment on SK-MEL-28 melanoma.
On to `COc1ccccc1CNCCCN1C(=O)c2ccc3c4c(ccc(c24)C1=O)C(=O)N(CCCNCCCCNCCCCN)C3=O`, for which the growth in the experiment on HCT-15 colon was 30.6%; in the experiment on HT29 colon it was 1.62% (active); in the experiment on SNB-75 CNS, -37.8% (active); with SNB-19 CNS it was 4.86% (active); in the experiment with U251 CNS it was 0.458% (active); in the experiment on PC-3 prostate, -12.5% (active). Further, the growth with SK-MEL-5 melanoma was -85% (active); in the experiment on UACC-62 melanoma, -75% (active); with LOX IMVI melanoma it was -3.52% (active); with SK-MEL-28 melanoma, -13.9% (active).
Consider `COc1ncc(-c2ccc3ncnc(Nc4cccc(Cl)c4)c3c2)cc1N(S(C)(=O)=O)S(C)(=O)=O`, for which the growth with HCT-15 colon is 54.9%; in the experiment with HT29 colon, 53%; in the experiment on SNB-75 CNS, 41.1%; with SNB-19 CNS, 72.8%; with U251 CNS, 82.1%; in the experiment with PC-3 prostate, 52.1%. Moreover, the growth with SK-MEL-5 melanoma is 73.6%; with UACC-62 melanoma, 58.1%; in the experiment with LOX IMVI melanoma, 63.7%; in the experiment with SK-MEL-28 melanoma, 72.8%.
As for `COc1cc(CCn2nnc3c(Nc4ccc(N5CCOCC5)cc4)ncnc32)cc(OC)c1`, the growth with HCT-15 colon was 93.6%; in the experiment on HT29 colon it was 99.3%; with SNB-75 CNS it was 94.2%; in the experiment with SNB-19 CNS, 93.3%; in the experiment on U251 CNS, 95.6%; in the experiment with PC-3 prostate, 72.1%. Moreover, the growth with SK-MEL-5 melanoma is 93.6%; with UACC-62 melanoma, 91.5%; in the experiment with LOX IMVI melanoma it was 97.5%; in the experiment on SK-MEL-28 melanoma it was 97%.
With `O=C(CN1CCOCC1)Nc1ccc(-c2nc3ccccc3s2)cc1`, the growth is 93.7% with HCT-15 colon; 103% in the experiment with HT29 colon; 100% with SNB-75 CNS; 101% in the experiment with SNB-19 CNS; 89.5% in the experiment on U251 CNS; 93% in the experiment on PC-3 prostate. Besides, the growth with SK-MEL-5 melanoma is 92.7%; with UACC-62 melanoma, 100%; with LOX IMVI melanoma it was 99.9%; with SK-MEL-28 melanoma, 102%.
Take `O=C(Nc1cccc(C(F)(F)F)c1)Nc1ccc(OCc2nnc(-c3ccccc3)o2)c(F)c1`: the growth was 26.7% with HCT-15 colon; 43.2% with HT29 colon; 19.2% in the experiment on SNB-75 CNS; 46.6% in the experiment on SNB-19 CNS; 29.5% in the experiment with U251 CNS; 5.14% (active) in the experiment on PC-3 prostate. Further, the growth was 56.2% in the experiment on SK-MEL-5 melanoma, 41.4% in the experiment with UACC-62 melanoma, 46.8% with LOX IMVI melanoma and 62.5% in the experiment on SK-MEL-28 melanoma.
For `CC(=O)N1Cc2ccccc2C(C)Cc2cc(Cl)ccc21` (stereo not given), the growth was 105% with HCT-15 colon; 97.6% in the experiment with HT29 colon; 101% in the experiment on SNB-75 CNS; 101% with SNB-19 CNS; 105% with U251 CNS; 95.8% with PC-3 prostate. The growth is 103% with SK-MEL-5 melanoma, 98% with UACC-62 melanoma, 105% in the experiment on LOX IMVI melanoma and 112% in the experiment on SK-MEL-28 melanoma.
For the compound `O=C1N=C(c2c(-c3[nH]c(=O)c4ccc(Br)cc4c3O)c(O)c3ccccc3c2O)C(=O)c2cc(Br)ccc21`, the growth in the experiment on HCT-15 colon is -36.3% (active); with HT29 colon it was 25.7%; in the experiment with SNB-75 CNS, -35.8% (active); with SNB-19 CNS, 4.13% (active); in the experiment with U251 CNS it was -57.9% (active); with PC-3 prostate, -60.5% (active). In addition, the growth in the experiment on SK-MEL-5 melanoma is -9.06% (active); with UACC-62 melanoma, -48.9% (active); in the experiment on LOX IMVI melanoma it was -67.5% (active); in the experiment on SK-MEL-28 melanoma, -47.8% (active).
For the compound `NC(=S)NN=C1CCCCC1`, the growth was 77.7% in the experiment on HCT-15 colon; 47.5% with HT29 colon; 105% with SNB-75 CNS; 106% in the experiment with SNB-19 CNS; 76.4% with U251 CNS; 82.7% with PC-3 prostate. The growth in the experiment with SK-MEL-5 melanoma is 99.2%; in the experiment with UACC-62 melanoma, 90%; in the experiment with LOX IMVI melanoma, 77.9%; with SK-MEL-28 melanoma, 98.3%.
On to `O=c1oc2cc(OS(=O)(=O)c3ccc(F)cc3)ccc2c2c1CCCCC2`, for which the growth is 26.8% in the experiment on HCT-15 colon; 27.5% in the experiment with HT29 colon; 80.9% in the experiment with SNB-75 CNS; 78.1% with SNB-19 CNS; 57.6% in the experiment with U251 CNS; 44.6% in the experiment on PC-3 prostate. Besides, the growth with SK-MEL-5 melanoma was 32.8%; in the experiment with UACC-62 melanoma, 65.3%; in the experiment on LOX IMVI melanoma, 88.1%; with SK-MEL-28 melanoma, 86.1%.
For the compound `Cc1cc(Nc2nc(C(=O)Nc3ccccc3)nc3ccccc23)n[nH]1`, the growth is 29.5% with HCT-15 colon; 84.7% in the experiment on HT29 colon; -0.848% (active) in the experiment on SNB-75 CNS; 97.3% with SNB-19 CNS; 72.5% with U251 CNS; 51.2% in the experiment on PC-3 prostate. Also, the growth with SK-MEL-5 melanoma is 59.2%; in the experiment with UACC-62 melanoma, 59.9%; with LOX IMVI melanoma it was 54%; in the experiment with SK-MEL-28 melanoma, 69.5%.
Consider `CC1=CNNc2c3ncnc-3ncn21`, for which the growth in the experiment with HCT-15 colon is 102%; in the experiment with HT29 colon it was 104%; with SNB-75 CNS it was 101%; with SNB-19 CNS it was 99.1%; in the experiment with U251 CNS, 102%; with PC-3 prostate, 99.9%. The growth with SK-MEL-5 melanoma was 99.7%; with UACC-62 melanoma, 98.6%; in the experiment with LOX IMVI melanoma it was 106%; with SK-MEL-28 melanoma it was 105%.
